In the supplement of paper PMC11732987, “Enantioselective OTUD7B fragment discovery through chemoproteomics screening and high-throughput optimisation” (Communications Chemistry, 2025):

Assays:
Assay in all cases: log2 ratio of Biotin-Ahx-Ub-VS probe labelling (fragment/DMSO); higher = less target engagement (more negative = stronger competition), active = hit call of the paper (q ≤ 0.05, log2 ratio ≤ -1)
Details in all cases: compound concentration: 200 uM; treatment time: 3 h
USP34 = USP34 (UniProt Q70CQ2)
Chain of USP34 (Q70CQ2 whole entry, the tested form may be a part): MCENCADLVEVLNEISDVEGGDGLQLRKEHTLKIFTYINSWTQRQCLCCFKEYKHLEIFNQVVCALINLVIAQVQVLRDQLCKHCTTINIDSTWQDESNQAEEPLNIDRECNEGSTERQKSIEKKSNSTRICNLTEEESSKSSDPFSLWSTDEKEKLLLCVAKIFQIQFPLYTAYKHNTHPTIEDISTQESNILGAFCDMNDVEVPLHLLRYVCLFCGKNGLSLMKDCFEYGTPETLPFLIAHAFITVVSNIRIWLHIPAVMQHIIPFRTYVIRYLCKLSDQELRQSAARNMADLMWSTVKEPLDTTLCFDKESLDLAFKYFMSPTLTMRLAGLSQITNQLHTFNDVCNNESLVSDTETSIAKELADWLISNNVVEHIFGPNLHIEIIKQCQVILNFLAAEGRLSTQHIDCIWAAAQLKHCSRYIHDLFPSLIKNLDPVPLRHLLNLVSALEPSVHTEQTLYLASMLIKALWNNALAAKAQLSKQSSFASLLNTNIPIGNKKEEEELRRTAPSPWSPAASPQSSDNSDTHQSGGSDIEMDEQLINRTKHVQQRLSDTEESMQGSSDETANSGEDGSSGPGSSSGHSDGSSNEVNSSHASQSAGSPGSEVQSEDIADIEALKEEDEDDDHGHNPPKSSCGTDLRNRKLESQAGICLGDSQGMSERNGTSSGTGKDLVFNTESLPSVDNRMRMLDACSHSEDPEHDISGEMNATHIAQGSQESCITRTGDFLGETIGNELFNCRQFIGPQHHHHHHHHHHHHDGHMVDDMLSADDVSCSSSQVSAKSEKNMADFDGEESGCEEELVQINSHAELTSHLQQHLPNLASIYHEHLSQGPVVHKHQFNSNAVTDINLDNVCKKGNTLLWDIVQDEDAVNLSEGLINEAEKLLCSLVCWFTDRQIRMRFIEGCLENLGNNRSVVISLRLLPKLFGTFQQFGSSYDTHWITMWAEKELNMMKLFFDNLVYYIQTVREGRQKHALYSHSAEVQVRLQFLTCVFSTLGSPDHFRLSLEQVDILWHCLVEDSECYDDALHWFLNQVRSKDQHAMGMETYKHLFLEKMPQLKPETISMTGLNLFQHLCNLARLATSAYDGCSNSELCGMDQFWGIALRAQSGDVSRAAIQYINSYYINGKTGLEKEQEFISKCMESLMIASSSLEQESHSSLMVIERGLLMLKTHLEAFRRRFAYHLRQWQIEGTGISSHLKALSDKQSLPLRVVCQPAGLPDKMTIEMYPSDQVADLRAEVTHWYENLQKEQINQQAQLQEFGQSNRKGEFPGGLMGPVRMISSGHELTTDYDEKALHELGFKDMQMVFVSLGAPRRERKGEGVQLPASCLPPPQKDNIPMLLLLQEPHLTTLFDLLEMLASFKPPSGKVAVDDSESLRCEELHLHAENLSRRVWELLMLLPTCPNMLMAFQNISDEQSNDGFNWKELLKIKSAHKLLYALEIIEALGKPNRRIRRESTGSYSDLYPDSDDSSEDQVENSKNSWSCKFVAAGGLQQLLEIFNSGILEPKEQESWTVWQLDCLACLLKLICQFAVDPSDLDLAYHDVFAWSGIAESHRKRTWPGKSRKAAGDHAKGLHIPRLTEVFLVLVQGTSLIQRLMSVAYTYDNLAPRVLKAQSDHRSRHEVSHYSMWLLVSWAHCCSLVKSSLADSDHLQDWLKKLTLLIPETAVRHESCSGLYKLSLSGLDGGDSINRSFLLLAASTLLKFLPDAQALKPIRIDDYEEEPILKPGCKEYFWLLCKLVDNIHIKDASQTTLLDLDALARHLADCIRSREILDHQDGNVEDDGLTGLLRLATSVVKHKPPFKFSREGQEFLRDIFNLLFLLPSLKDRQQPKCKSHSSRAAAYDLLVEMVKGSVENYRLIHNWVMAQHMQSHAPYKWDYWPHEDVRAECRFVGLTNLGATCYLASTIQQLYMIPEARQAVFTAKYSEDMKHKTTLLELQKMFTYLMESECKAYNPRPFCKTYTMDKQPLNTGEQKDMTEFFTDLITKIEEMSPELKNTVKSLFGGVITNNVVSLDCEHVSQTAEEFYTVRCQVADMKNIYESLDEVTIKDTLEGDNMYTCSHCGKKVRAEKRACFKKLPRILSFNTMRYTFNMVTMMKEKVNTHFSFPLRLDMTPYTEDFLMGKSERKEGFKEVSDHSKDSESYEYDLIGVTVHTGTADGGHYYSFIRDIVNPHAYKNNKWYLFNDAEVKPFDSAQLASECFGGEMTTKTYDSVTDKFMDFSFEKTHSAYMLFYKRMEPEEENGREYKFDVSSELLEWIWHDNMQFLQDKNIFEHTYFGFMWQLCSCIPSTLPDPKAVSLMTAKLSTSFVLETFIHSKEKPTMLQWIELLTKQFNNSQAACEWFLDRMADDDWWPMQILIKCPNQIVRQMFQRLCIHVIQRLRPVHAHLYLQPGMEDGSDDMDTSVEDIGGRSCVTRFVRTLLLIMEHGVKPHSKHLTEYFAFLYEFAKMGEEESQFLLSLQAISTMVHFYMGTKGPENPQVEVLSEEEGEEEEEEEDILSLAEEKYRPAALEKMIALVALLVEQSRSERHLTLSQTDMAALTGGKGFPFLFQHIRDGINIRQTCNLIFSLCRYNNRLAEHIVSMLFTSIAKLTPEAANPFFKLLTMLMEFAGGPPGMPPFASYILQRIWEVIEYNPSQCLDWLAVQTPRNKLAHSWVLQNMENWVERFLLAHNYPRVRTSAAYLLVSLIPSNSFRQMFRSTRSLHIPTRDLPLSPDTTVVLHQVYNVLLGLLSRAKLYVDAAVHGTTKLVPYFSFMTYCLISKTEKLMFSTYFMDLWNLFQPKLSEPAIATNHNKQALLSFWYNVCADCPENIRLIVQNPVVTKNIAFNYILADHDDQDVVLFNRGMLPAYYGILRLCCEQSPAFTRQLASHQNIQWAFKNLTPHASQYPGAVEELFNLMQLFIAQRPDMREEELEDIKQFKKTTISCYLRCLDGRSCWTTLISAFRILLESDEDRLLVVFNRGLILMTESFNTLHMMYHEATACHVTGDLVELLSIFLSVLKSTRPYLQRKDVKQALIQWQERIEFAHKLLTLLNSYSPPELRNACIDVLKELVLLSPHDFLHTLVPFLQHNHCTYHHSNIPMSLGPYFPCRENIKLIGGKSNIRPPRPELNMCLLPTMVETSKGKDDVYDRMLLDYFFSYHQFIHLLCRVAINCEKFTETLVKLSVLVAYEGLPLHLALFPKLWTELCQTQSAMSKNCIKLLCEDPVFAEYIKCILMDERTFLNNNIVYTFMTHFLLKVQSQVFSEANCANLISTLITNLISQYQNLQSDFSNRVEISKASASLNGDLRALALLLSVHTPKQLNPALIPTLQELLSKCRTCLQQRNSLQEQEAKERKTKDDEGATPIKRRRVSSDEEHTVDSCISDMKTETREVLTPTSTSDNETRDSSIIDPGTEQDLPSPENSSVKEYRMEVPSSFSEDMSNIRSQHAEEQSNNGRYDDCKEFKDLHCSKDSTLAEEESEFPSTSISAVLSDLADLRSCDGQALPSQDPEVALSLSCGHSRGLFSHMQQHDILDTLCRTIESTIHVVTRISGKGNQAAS
Procedure, shortened: (§1)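 HEK293T lysate in Tris/CHAPS/IGEPAL buffer with protease inhibitors (495 µg per sample) was given fragment at 200 µM or vehicle for 3 h, in triplicate. It then received Biotin-Ahx-Ub-VS at 0.5 µM final for 1 h. Labelled DUBs were NeutrAvidin-enriched, digested with LysC and trypsin, and run by diaPASEF LC-MS/MS. Values are average log2 fragment/vehicle ratios by unpaired t-test on global-median-normalised Spectronaut quantities of proteins with ≥2 unique peptides.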

USP36 = biological target: T1, USP36 (UniProt Q9P275)
T1 sequence (whole entry): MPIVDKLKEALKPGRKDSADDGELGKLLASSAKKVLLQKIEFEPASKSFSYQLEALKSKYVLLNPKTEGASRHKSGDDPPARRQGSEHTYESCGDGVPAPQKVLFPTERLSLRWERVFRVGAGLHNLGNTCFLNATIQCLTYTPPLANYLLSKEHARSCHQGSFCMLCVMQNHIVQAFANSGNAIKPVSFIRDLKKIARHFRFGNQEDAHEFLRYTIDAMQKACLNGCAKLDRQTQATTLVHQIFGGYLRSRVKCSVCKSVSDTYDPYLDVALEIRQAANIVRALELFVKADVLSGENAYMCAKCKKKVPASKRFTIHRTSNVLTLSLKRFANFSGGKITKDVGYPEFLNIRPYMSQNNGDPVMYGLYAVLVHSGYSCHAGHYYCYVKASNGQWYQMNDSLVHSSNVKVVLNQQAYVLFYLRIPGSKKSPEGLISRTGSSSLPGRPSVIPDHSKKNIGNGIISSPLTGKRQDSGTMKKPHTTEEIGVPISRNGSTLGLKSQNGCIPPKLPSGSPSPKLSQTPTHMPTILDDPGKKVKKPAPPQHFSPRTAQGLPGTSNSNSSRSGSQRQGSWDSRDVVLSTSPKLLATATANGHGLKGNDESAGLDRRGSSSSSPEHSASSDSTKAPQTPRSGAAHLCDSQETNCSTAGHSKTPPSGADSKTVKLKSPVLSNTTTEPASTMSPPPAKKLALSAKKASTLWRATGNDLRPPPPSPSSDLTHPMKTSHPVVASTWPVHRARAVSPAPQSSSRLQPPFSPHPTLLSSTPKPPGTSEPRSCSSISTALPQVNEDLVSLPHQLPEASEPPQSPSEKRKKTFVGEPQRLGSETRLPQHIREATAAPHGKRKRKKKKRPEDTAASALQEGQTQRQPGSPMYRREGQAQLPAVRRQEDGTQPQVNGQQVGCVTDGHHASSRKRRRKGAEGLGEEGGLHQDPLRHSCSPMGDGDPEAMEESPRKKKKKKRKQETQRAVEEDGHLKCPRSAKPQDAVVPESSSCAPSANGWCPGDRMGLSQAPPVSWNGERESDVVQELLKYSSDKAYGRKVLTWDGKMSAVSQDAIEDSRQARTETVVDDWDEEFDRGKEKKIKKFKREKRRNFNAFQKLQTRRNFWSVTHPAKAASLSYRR
Procedure, shortened: as §1

USP38 = biological target: T2, USP38 (UniProt Q8NB14)
T2 sequence (whole entry): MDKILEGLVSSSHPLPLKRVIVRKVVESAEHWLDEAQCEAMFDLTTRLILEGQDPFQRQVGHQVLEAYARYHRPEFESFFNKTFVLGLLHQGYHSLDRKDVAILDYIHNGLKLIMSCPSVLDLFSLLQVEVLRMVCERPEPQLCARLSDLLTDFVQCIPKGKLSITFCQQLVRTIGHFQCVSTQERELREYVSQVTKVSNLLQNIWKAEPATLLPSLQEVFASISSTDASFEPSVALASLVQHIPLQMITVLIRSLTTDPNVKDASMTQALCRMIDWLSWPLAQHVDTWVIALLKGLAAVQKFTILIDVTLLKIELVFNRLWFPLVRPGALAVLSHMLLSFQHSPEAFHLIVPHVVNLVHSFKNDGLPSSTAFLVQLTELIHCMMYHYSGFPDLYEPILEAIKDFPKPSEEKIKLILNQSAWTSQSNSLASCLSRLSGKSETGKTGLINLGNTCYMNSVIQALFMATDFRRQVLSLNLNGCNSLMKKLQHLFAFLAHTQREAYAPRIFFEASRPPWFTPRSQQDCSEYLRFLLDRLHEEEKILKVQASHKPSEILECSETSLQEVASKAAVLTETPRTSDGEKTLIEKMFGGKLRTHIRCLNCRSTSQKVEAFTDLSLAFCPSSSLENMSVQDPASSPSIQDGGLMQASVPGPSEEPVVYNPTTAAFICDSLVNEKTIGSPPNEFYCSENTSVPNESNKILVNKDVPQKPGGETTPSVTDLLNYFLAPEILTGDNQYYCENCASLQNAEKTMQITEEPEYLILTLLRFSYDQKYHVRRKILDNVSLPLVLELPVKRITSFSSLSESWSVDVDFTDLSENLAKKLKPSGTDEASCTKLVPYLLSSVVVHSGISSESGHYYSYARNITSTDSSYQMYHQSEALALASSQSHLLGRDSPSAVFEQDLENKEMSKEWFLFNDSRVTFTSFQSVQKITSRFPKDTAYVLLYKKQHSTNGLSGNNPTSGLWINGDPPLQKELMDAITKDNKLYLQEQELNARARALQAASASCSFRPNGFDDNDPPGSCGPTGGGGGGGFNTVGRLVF
Procedure, shortened: as §1

USP39 = biological target: T3, USP39 (UniProt Q53GS9)
T3 sequence (whole entry): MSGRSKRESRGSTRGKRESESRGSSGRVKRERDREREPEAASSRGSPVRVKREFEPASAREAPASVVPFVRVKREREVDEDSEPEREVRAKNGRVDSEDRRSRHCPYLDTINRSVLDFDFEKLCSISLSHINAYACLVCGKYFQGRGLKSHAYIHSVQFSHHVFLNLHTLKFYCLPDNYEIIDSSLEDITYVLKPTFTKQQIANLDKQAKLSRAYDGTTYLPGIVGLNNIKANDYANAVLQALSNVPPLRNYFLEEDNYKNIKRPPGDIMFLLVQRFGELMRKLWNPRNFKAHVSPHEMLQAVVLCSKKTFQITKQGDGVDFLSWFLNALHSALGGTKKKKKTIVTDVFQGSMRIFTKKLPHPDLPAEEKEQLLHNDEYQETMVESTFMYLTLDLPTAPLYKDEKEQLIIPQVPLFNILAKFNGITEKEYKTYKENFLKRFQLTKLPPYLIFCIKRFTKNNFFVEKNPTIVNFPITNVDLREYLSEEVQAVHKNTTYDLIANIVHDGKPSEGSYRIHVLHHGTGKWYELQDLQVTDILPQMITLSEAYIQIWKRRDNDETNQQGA
Procedure, shortened: as §1

USP4 = biological target: T4, USP4 (UniProt Q13107)
T4 sequence (whole entry): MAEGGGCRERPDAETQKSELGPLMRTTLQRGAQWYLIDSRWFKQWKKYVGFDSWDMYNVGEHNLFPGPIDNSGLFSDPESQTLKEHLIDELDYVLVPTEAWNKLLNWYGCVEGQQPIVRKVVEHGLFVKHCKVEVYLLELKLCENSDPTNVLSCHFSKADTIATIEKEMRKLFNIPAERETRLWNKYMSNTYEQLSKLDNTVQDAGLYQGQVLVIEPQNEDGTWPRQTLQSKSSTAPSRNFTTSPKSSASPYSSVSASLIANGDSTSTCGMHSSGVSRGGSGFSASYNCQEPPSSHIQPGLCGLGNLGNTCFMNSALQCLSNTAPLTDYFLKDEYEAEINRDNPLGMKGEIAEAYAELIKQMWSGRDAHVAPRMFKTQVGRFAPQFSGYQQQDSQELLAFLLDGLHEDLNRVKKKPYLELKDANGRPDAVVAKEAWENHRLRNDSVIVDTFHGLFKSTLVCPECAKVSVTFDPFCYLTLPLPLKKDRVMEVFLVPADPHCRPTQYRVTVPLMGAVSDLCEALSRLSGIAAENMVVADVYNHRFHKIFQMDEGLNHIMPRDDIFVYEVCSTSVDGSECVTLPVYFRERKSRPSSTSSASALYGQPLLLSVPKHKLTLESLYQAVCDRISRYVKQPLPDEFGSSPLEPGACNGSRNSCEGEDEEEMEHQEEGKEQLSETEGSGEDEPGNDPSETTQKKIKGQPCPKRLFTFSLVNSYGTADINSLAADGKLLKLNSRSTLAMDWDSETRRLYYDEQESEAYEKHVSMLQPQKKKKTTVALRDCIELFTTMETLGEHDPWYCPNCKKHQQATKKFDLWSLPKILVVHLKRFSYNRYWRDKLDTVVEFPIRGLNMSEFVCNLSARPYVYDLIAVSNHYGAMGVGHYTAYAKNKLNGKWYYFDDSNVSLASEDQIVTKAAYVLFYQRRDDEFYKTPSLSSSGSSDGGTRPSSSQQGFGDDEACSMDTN
Procedure, shortened: as §1

Measured: log2 ratio of Biotin-Ahx-Ub-VS probe labelling

COc1ccc(C2CCCN2C(=O)CCl)c(OC)c1 (stereo not given)
inactive: USP34 -0.0529 | USP36 -0.129 | USP38 -0.231 | USP39 0.128 | USP4 -0.347
